Measurements reported in PubChem BioAssay.
Values without a mark were called inactive. Activity calls are given as the source filed them. Unless noted, no stated cut-off is given here; in the data, active means inhibition above about 33%; inactive means the rest.

Columns and labels:
[1] = biological target: Nuclear receptor coactivator 3 (Homo sapiens) (UniProt Q9Y6Q9); assay: SRC3 coactivator transcriptional activity inhibitors, confirmation, cell-based, luminescence, quadruplicate (AID 588792;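 active means mean inhibition over 43.08%, the solvent-only control mean plus 3 SD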;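 further: 0% = DMSO treated cells and 100% = gossypol at 36 µM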); conditions: HEK293 GAL4-SRC3 luciferase reporter, at 3.6 µM, active compounds read high
Nuclear receptor coactivator 3 (Homo sapiens), sequence (Q9Y6Q9 whole entry, looked up, the tested form may be a part): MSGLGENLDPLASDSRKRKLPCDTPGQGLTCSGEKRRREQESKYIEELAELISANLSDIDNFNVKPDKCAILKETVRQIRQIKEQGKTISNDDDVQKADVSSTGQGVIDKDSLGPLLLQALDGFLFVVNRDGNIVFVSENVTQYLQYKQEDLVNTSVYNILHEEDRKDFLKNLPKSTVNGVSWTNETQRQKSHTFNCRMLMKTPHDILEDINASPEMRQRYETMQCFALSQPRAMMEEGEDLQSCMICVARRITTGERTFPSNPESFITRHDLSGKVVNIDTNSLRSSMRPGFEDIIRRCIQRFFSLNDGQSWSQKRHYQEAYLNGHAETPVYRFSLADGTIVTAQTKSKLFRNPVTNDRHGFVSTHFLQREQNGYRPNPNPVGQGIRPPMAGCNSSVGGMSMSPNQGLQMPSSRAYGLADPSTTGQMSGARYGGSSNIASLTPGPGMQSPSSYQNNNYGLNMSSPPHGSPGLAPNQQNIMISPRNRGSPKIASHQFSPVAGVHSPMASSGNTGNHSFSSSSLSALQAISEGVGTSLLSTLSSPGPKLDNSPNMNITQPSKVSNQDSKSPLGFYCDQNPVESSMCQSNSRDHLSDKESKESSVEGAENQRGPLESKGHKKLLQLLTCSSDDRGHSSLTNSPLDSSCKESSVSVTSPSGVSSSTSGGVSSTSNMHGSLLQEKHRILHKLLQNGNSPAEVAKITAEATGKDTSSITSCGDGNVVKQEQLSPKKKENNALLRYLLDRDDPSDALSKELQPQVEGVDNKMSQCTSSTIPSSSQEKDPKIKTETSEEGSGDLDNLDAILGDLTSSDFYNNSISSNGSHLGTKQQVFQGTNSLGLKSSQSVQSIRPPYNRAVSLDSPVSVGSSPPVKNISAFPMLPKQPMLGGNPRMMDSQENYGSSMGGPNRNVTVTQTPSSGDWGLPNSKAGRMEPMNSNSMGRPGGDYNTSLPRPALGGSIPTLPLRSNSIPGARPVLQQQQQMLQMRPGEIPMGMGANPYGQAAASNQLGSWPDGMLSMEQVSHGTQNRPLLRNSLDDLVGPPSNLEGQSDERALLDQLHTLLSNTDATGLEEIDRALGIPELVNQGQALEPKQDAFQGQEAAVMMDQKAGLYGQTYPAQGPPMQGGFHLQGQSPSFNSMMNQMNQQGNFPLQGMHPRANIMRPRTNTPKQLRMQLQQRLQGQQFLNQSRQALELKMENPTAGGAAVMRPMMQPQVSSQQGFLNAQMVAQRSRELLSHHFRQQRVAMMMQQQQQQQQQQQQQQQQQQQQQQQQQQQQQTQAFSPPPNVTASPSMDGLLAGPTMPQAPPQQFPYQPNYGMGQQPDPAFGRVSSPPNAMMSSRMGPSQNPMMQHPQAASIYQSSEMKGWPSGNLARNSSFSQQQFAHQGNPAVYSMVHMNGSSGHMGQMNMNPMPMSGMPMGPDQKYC

[2] = tested on: transactivating tegument protein VP16 (Human herpesvirus 1), Gal4-VP16 luciferase reporter; assay: VP16 transactivation inhibitors, counter-screen for SRC3 inhibitor project, cell-based, luminescence, high throughput (AID 588794; in the data active means inhibition above about 30%); conditions: mammalian cells, VP16-driven luciferase reporter luminescence; at 3.6 µM; active compounds read high
[3] = biological target: Nuclear receptor coactivator 1 (Homo sapiens) (UniProt Q15788); assay: SRC1 coactivator transcriptional activity inhibitors, confirmation, cell-based, luminescence, quadruplicate (AID 588820;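 active means mean inhibition above 46.68%, the untreated control wells mean plus 3 SD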;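 further: 0% = DMSO wells and 100% = gossypol 36 µM treated wells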); conditions: HEK293 GAL4-SRC1 luciferase reporter, at 3.6 µM, active compounds read high
Nuclear receptor coactivator 1 (Homo sapiens), sequence (Q15788 whole entry, looked up, the tested form may be a part): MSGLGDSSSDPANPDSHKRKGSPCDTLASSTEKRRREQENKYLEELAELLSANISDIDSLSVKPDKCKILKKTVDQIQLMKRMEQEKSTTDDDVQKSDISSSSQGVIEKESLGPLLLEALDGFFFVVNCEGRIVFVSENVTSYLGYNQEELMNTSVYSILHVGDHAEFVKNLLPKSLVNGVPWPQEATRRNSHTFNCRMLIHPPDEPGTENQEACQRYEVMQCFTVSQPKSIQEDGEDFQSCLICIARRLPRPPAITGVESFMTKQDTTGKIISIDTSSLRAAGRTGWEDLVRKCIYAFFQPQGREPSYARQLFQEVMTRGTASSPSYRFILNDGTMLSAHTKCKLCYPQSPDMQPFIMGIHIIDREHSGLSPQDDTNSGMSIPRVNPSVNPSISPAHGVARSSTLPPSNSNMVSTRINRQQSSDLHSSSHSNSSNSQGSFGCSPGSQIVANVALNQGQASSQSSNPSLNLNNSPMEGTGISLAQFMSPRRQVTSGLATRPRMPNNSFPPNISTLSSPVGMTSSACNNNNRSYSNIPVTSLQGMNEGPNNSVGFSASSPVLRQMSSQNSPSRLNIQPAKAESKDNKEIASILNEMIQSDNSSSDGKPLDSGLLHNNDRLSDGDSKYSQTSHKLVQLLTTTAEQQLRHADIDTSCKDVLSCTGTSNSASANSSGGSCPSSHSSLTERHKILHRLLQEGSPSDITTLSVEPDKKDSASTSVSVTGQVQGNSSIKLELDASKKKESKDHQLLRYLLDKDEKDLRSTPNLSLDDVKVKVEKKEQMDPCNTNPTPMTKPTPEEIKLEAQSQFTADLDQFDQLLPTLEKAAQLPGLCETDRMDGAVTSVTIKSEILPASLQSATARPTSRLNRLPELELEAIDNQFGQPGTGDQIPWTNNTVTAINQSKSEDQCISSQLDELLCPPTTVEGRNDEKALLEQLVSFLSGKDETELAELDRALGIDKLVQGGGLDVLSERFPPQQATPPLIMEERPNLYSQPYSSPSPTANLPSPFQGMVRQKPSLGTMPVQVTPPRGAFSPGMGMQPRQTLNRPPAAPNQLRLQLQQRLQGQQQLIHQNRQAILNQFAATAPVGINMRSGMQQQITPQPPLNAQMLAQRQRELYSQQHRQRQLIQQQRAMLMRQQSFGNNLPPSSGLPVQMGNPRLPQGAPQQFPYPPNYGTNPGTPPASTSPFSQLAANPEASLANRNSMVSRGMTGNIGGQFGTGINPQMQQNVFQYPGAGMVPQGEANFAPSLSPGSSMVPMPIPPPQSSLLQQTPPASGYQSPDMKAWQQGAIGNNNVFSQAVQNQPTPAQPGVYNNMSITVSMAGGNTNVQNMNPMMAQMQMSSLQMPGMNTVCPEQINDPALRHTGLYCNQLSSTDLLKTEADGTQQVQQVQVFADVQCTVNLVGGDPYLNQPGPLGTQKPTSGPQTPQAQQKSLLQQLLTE

[4] = VP16 transactivation inhibitors, counter-screen for SRC1 inhibitor project, cell-based, luminescence, high throughput (AID 588824; in the data active means inhibition above about 25%); conditions: cell-based VP16 transactivation luciferase luminescence; at 3.6 µM; active compounds read high
[5] = StAR promoter reporter inhibitors, counter-screen for LRH-1 inverse agonist project, cell-based, luminescence, high throughput (AID 651611; in the data active means inhibition above about 28%); conditions: StAR promoter luciferase reporter counterscreen, at 3.6 µM, active compounds read high
[6] = biological target: Nuclear receptor subfamily 5 group A member 2 (Homo sapiens) (UniProt O00482); assay: LRH-1 (NR5A2) inverse agonists, retest, confirmation, cell-based, luminescence (AID 651613; in the data active means inhibition above about 42%;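 further: HEK293T cells co-transfected with LRH-1 and StAR promoter luciferase reporter; 0% = vehicle wells and 100% = parental cells lacking receptor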); conditions: cell-based LRH-1 luciferase reporter, inverse agonism; at 3.6 µM; active compounds read high
Nuclear receptor subfamily 5 group A member 2 (Homo sapiens), sequence (O00482 whole entry, looked up): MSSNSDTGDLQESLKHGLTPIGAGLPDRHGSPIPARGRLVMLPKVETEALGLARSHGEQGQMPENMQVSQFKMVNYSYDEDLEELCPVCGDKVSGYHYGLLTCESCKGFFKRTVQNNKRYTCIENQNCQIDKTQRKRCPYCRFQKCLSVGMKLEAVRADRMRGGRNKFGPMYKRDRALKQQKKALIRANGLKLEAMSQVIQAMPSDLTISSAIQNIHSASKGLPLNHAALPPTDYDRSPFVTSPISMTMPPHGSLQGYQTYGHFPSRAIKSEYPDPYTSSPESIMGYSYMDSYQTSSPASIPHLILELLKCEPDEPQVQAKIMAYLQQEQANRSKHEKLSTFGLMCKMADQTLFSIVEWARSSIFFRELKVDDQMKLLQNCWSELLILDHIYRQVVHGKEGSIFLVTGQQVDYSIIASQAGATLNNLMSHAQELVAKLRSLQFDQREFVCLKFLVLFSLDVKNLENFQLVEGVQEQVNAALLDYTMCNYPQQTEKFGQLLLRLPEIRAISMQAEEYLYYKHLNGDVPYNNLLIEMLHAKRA

[7] = biological target: Steroidogenic factor 1 (Homo sapiens) (UniProt Q13285); assay: SF1 (NR5A1) inverse agonists, counter-screen for LRH-1 inverse agonist project, cell-based, luminescence, high throughput (AID 651614; in the data active means inhibition above about 44%;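 further: cells cotransfected with StAR promoter reporter and SF1 expression vector; 0% = vehicle on cells with receptor and 100% = vehicle on cells lacking receptor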); conditions: cell-based SF1 luciferase reporter, at 3.6 µM, active compounds read high
Steroidogenic factor 1 (Homo sapiens), sequence (Q13285 whole entry, looked up, the tested form may be a part): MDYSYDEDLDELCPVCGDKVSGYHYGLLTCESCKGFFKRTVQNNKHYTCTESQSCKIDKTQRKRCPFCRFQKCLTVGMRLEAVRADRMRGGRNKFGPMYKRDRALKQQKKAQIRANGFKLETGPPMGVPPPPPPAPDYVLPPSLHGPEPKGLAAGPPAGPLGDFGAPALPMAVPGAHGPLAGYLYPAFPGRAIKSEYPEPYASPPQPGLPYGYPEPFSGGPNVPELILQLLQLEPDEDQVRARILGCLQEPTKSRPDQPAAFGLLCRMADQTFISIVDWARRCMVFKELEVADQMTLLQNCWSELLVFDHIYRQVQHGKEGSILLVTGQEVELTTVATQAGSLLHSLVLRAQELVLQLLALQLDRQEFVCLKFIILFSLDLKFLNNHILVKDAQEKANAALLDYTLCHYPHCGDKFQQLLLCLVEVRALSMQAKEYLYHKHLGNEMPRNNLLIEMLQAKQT

[8] = VP16 transactivation reporter inhibitors, counter-screen for LRH-1 inverse agonist project, cell-based, luminescence, high throughput (AID 651615); conditions: Gal4-VP16 luciferase reporter cells, at 3.6 µM, active compounds read high

| Compound | inhibition [1] | inhibition [2] | inhibition [3] | inhibition [4] | inhibition [5] | inhibition [6] | inhibition [7] | inhibition [8] |
| --- | --- | --- | --- | --- | --- | --- | --- | --- |
| COc1ccccc1-[n+]1c(C)cc(/C=C2\Sc3ccccc3N2C)cc1C | 81.9% (active) | 85.2% (active) | 8.54% | 79.1% (active) | 38.9% (active) | 104% (active) | 83.3% (active) | 91% (active) |
| CC(C)=CC(O)C/C(C)=C/COc1ccc2ccc(=O)oc2c1 (stereo not drawn) | 17.4% | 38.5% (active) | 0.43% | 40.6% (active) | -4.64% | 31.5% | 29.2% | -10.8% |
| CC[C@H]1CN2CCc3cc(OC)c(OC)cc3C2C[C@@H]1C[C@H]1NCCc2cc(OC)c(OC)cc21 (stereo partly drawn) | 97.5% (active) | 96% (active) | 91.5% (active) | 94.6% (active) | 95.7% (active) | 110% (active) | 98% (active) | 97.2% (active) |
| c1ccc(-c2nnc(-c3ccccn3)nc2NC2CCCCC2)cc1 | 70.2% (active) | 14.8% | 49.1% (active) | 18.8% | 82.6% (active) | 88.9% (active) | 74.7% (active) | 45.4% (active) |
| Cc1ccc(-n2c(-c3ccccc3)c[n+]3c2CCc2ccccc2-3)c(C)c1 | 61.7% (active) | 68.1% (active) | 42.5% | 69.4% (active) | 57.4% (active) | 107% (active) | 87.7% (active) | 91.7% (active) |
| O=C1NC(=O)C(c2ccc(F)cc2)N1 (stereo not drawn) | 3.02% | -3.31% | -2.47% | -5.94% | 11% | 8.89% | 2.89% | 4.11% |
